SARS PLpro yeast – SARS-CoV PLP inhibition in yeast; Potency, µM (top dose mostly 32.9 µM), for inactives: at the top dose activity, positive = growth rescue, actives largely listed as activators; S. cerevisiae expressing SARS-CoV PLpro, growth rescue; AID 485353; 0.19% of 330,000 active; calls by dose curve; note: potency is the fitted concentration of half-maximal effect; 0% is about no effect; nearly all actives have a fitted effect of over 55% in size
Pf growth 96h – P. falciparum growth inhibition at 96 hours; 6.9% of 320,000 active; Potency, µM (doses to about 28.7 µM), inactives show at the top dose activity change, negative = inhibition, actives largely listed as inhibitors; P. falciparum luciferase reporter growth, 96 h; AID 504834; note: potency is the fitted concentration of half-maximal effect; % is set by controls: 0 for no effect and ±100 for the full control effect
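Infected RBCs, 2% Hct / 0.05% parasitemia final; luciferase-reporter P. falciparum; cpd 96 h, 37 C, 5% CO2; luciferase detection reagent; luminescence.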
Shiga toxin inh – Shiga toxin inhibition | Vero cells, Shiga toxin protein synthesis inhibition reporter | inhibition, % at 38.7 µM | 9.2% of 290,000 active | AID 2315; in the data active = inhibition mostly above about 28%, no sharp cut-off; inactive = mostly below about 43%; note: 0% is about no effect
Pf growth 48h – P. falciparum growth inhibition at 48 hours (one generation); P. falciparum luciferase growth in erythrocytes, 48 h; Potency, µM (doses to about 28.7 µM), without a hit: at the top dose activity change, negative = inhibition, usual class: inhibitors; 5.9% of 310,000 active; AID 504832; note: potency is the fitted concentration of half-maximal effect; % is set by controls: 0 for no effect and ±100 for the full control effect
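Luciferase-expressing P. falciparum in infected erythrocytes (2% hematocrit, 0.1% parasitemia final) in RPMI 1640/0.5% Albumax were exposed to compound for 48 hours at 37 C, 5% CO2; growth read as luminescence.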
Cycloheximide cs – counter-screen for Shiga toxin inhibitors: cycloheximide protein synthesis inhibition | AID 2314 | 12% of 300,000 active | cell reporter, cycloheximide protein synthesis inhibition counterscreen | max response, %; in the data active = max response mostly above about 13%, no sharp cut-off; inactive = mostly below about 14%; note: read at 38.3 µM for the half of the compounds with a filed dose; 0% is about no effect
AMA1-RON2 inh – inhibitors of Plasmodium falciparum AMA1-RON2 interaction. AlphaScreen AMA1-biotinylated RON2 peptide binding. Potency, µM (doses to about 58.2 µM), inactives show at the highest dose activity change, negative = inhibition, actives largely listed as inhibitors. 0.2% of 360,000 active;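 note: potency is the fitted concentration of half-maximal effect; 0% = vehicle wells and -100% = peptide control; nearly all actives have a fitted effect of over 45% in size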
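AMA1 (3D7) with his tag at 25 nM final met compounds first, then biotinylated RON2 peptide at 25 nM; detection used donor plus acceptor beads, 10 µg/mL apiece, read by AlphaScreen after 30 min at room temperature.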
* hit, by the source's call; ? = inconclusive; . = no result shown. The list is not random: actives were taken first. Their share in the collection is about 19%. Unless noted, calls come from the whole dose curve; as a rule, active = well fitted curve in the direction sought with a large enough effect; inconclusive = small, poorly fitted or top-dose-only effect, or another doubt; inactive = no such curve, though single readings can be large; an effect the other way counts as inactive or inconclusive.

SMILES	SARS PLpro yeast	Pf growth 96h	Shiga toxin inh	Pf growth 48h	Cycloheximide cs	AMA1-RON2 inh
Cc1ccc(NC(=O)NNC(=O)c2snnc2C)cc1	0%	21%	-8	35%	11	111%
O=C(C1CC1)N1CCN=C1SCc1ccccc1Cl	-10%	?	-3	.	-8	28%
CCOC(=O)c1ccc(-c2ccc(/C=N/NC(=O)c3cncc(Br)c3)o2)cc1	-1%	55%	40*	?	13*	12%
Cc1c(NCc2nc3ccccc3[nH]2)c(=O)n(-c2ccccc2)n1C	-11%	13µM*	57	21%	29*	68%
CNC(=O)CCn1nc(-c2ccccc2)c2ccccc2c1=O	-2%	15µM*	17	27%	-1	-15%
COc1cc(NC(C)=O)c2ncccc2c1NC(C)=O	7%	44%	29	-3%	-3	-7%
COC(=O)C1=C(N)Oc2cc(C)n(Cc3cccnc3)c(=O)c2C1c1ccc(OC)c(OC)c1 (configuration not stated)	5%	-13%	-3	-18%	2	22%
COc1cc(C2Nc3cc(Cl)c(S(N)(=O)=O)cc3S(=O)(=O)N2)ccc1OCc1ccccc1 (configuration not stated)	-11%	.	128*	18%	55*	-3%
CCN(Cc1ccncc1)C(=S)Nc1ccccc1	1%	2.9µM*	-11	24%	-2	23%
CCOc1cc(NC(=S)NCCCN2CCOCC2)c(OCC)cc1NC(=O)C1CCCCC1	0%	27%	-13	7%	-3	4%
CC(C)C[C@H](NC(=O)c1nc[nH]c1C(=O)N(C)Cc1ccccc1)C(=O)OC(C)(C)C	-3%	7.4µM*	-4	?	-1	60%
c1ccc2sc(NC3=NCN(CC4CCCO4)CN3)nc2c1 (configuration not stated)	2%	?	32	84%	36*	-2%
Oc1c(Cl)cccc1C=Nc1cc(C(F)(F)F)ccc1N1CCCC1	2%	?	11	?	2	-4%
O=Nc1c(O)n(Cc2ccc(Cl)cc2)c2ccccc12	-27%	?	-4	13µM*	-1	-18%
CC(C)c1ncc(C(O)c2ccccc2)n1C (configuration not stated)	1%	22%	8	8%	-1	16%
Nc1nc(-c2ccccc2)ns1	.	.	.	.	.	26%
Cc1c(C(=O)OCCOc2ccccc2)[nH]c2c1C(=O)CCC2	-10%	21%	47*	.	29*	-7%
Oc1ccc(-c2nc3ncccn3c2Nc2ccc3c(c2)OCO3)cc1	3%	-1%	-22	?	-4	-21%
CC(=O)Nc1ccc(C(=O)N/N=C/c2ccccc2OCc2ccccc2)cc1	0%	64%	21	6%	2	-9%
O=C(NC1=NCCS1)C1CC2CCC1C2 (configuration not stated)	-25%	85%	29	.	15	5%
CCN(CC)S(=O)(=O)c1cc(C(=O)Nc2cc(Cl)ccc2N2CCN(C)CC2)ccc1Cl	-2%	2.6µM*	-14	.	-4	1%
N#Cc1cnc2c(-c3ccccc3)c(-c3ccccc3)nn2c1N	0%	?	-15	0%	-2	57%
CCc1ncc(C)nc1CC	0%	20%	-5	24%	-4	0%
Cc1ccc(-c2nnc(Nc3ccc(C(N)=O)cc3)c3ccccc23)cc1S(=O)(=O)NCC1CCCO1 (configuration not stated)	8%	?	2	8.3µM*	-3	6%
Cc1ccc(-c2nc3ncccn3c2Nc2ccc3c(c2)OCO3)o1	5%	?	11	-18%	20*	-2%
SMILES	SARS PLpro yeast	Pf growth 96h	Shiga toxin inh	Pf growth 48h	Cycloheximide cs	AMA1-RON2 inh
Cc1cc(C(=O)CN2C(=O)NC3(CCCCC3)C2=O)c(C)n1Cc1ccc2c(c1)OCO2	-5%	0%	96*	?	27*	-19%
CC1C(=O)N(Cc2cn(CCC3OCCO3)nn2)CCS(=O)(=O)N1Cc1ccc(-c2ccccc2)cc1 (configuration not stated)	.	.	.	.	.	-5%
Cc1ccc(-n2c(SCC(=O)O)nc3sc4c(c3c2=O)CCCC4)cc1	0%	2.9µM*	44	11%	5	-11%
C=CCN(C(=O)c1cccc(C(F)(F)F)c1)C1(C(=O)Nc2ccccc2)CCN(C(C)C)CC1	-1%	7.4µM*	-9	?	-4	-16%
O=C(CN1C(=O)CSc2ccc(S(=O)(=O)N3CCCCC3)cc21)NCc1ccccc1Cl	1%	31%	-4	?	4	-7%
CN1CCN(c2ccc(NC(=O)COc3ccccc3Cl)cc2)CC1	-4%	-13%	76*	12%	26*	-6%
C[C@H](NC(=O)c1nc[nH]c1C(=O)NCCCCCNC(=O)OC(C)(C)C)c1ccccc1	-2%	5.2µM*	.	10µM*	.	104%
Cc1cc(C)n2nc(SCC(=O)N3CCN(c4ccc(F)cc4)CC3)nc2n1	8%	6.6µM*	.	?	.	-3%
COc1cccc(N2CCN(c3c4c(nc5ncnn35)CCC4)CC2)c1	-2%	13µM*	-9	?	-2	-5%
Cc1cc(C(=O)Nc2ccncc2)ccc1[N+](=O)[O-]	-2%	18%	43	.	26*	5%
CCCC(=O)N1CCN(c2ccc(NC(=O)c3ccc(Br)o3)cc2)CC1	-1%	.	18	-30%	5	1%
COc1cc(Cl)c(NC2=CC(=O)C(=O)c3ccccc32)c(OC)c1	-2%	?	.	0.37µM*	.	-18%
N#Cc1c(NC(=O)CSc2nnnn2C2CCCCC2)sc2c1CCCC2	1%	?	-15	13%	-7	-22%
O=C(CN1CCSC1=NCc1ccccc1)c1ccccc1	14%	14%	-3	12%	-3	3%
Cc1ccc(S(=O)(=O)Nc2cccc3cccnc23)c([N+](=O)[O-])c1	-8%	1%	-5	2.6µM*	-2	-8%
O=C(NCC(=O)N1CC=C(c2ccccc2)CC1)c1ccccc1Br	-6%	-3%	17	-16%	-3	-10%

Compound activity: PubChem BioAssay, National Center for Advancing Translational Sciences (NCATS)
